Here are results for 19 compounds from PubChem BioAssay (Tox21).

The nature of assay [1]: qHTS RealTime-Glo MT Cell Viability Assay in HepG2 cells - 40 hour (AID 1224870). Further: nearly all actives have a fitted effect of over 50% in size. The gist of the method: (§1)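 HepG2 cells mixed with RealTime-Glo MT reagents (NanoLuc plus cell-permeant prosubstrate) were seeded at 600 cells/well, incubated 5 h at 37 C/5% CO2, then pinned with compounds in DMSO; nonlytic luminescence tracked viability during 40 h treatment.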
For orientation: qHTS replaces the single test concentration by a dilution series.

Assay [2] is described as follows: A CellTox Green Cytotoxicity Assay to monitor cytotoxicity in HEK293 cells - 40 hour (AID 1224871). Further: nearly all actives have a fitted effect of over 45% in size. The essentials:
(§2)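 Tox21 screen in HEK293: membrane-impermeant cyanine dye fluoresces on binding dead-cell DNA; compound pinned 5 h post-seeding, plates held at 37 C, signal read repeatedly through 40 h.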

Assay [3] in a line: qHTS RealTime-Glo MT Cell Viability Assay in HEK293 cells - 16 hour (AID 1224872). Further: nearly all actives have a fitted effect of over 50% in size. Further: potency means the concentration at half of the fitted maximal effect. The essentials: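 HEK293 cells were seeded at 600 cells/well together with NanoLuc luciferase and cell-permeant prosubstrate, preincubated 5 h at 37 C/5% CO2, then given compound in DMSO by pintool. Luminescence from viable-cell prosubstrate reduction was read repeatedly over 40 h.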
Assay [4] is described as follows: qHTS RealTime-Glo MT Cell Viability Assay in HepG2 cells - 8 hour (AID 1224873). Further: nearly all actives have a fitted effect of over 55% in size. The gist of the method: as §1
The nature of assay [5]: qHTS RealTime-Glo MT Cell Viability Assay in HEK293 cells - 40 hour (AID 1224874). Further: nearly all actives have a fitted effect of over 50% in size. Further: potency means the concentration at half of the fitted maximal effect. The settings on record: RealTime-Glo luminescence; max response: stronger effect = lower value. The essentials: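 HEK293 + NanoLuc + prosubstrate, 600 cells/well; 5 h, 37 C/5% CO2; compound 23 nL in DMSO by pintool; 37 C; luminescence read at 0, 8, 16, 24, 32 and 40 h time points.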
Assay [6] in a line: A CellTox Green Cytotoxicity Assay to monitor cytotoxicity in HEK293 cells - 24 hour (AID 1224875). Further: series mostly up to about 77 µM; nearly all actives have a fitted effect of over 45% in size. The essentials: as §2
Assay [7] is described as follows: A CellTox Green Cytotoxicity Assay to monitor cytotoxicity in HepG2 cells - 16 hour (AID 1224876). Further: nearly all actives have a fitted effect of over 45% in size. The essentials: (§3)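 Measurements at 0, 8, 16, 24, 32 and 40 h of treatment captured CellTox Green fluorescence in HepG2 cells that had been co-plated with reagent and preincubated 5 h at 37 C/5% CO2.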
Assay [8] in a line: qHTS RealTime-Glo MT Cell Viability Assay in HepG2 cells - 32 hour (AID 1224877). Further: nearly all actives have a fitted effect of over 55% in size. The essentials:
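HepG2 cells were seeded at 600 cells/well together with NanoLuc luciferase and a cell-permeant prosubstrate, preincubated 5 h at 37 C/5% CO2, then pin-dosed with compounds in DMSO. Nonlytic luminescence from viable cells was read at each time point.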

The nature of assay [9]: A CellTox Green Cytotoxicity Assay to monitor cytotoxicity in HepG2 cells - 24 hour (AID 1224878). Further: nearly all actives have a fitted effect of over 45% in size. Further: potency means the concentration at half of the fitted maximal effect. The gist of the method: as §3
Assay [10] in a line: A CellTox Green Cytotoxicity Assay to monitor cytotoxicity in HepG2 cells - 40 hour (AID 1224879). Further: nearly all actives have a fitted effect of over 40% in size. Further: potency means the concentration at half of the fitted maximal effect. The gist of the method: as §3

Where “and” joins values, the source holds several entries; their conditions need not be identical. Equal entries are not always repeated. Inconclusive results are not listed. Where a structure was tested more than once in an assay, its records may differ in their call. Calls of active or inactive are those of the source. The call rests on the fitted dose curve; in most records, active means well fitted curve in the direction sought with a large enough effect in the repeat runs; inconclusive means weak or mixed curves; inactive means no such curve, though single readings can be large; an effect the other way counts as inactive or inconclusive.
On the % scale 0 is the no-effect control and ±100 the full control effect.

On to `CCOC(=O)n1ccn(C)c1=S`, for which the outcome in assay [1], in assay [7] and in [8] was inactive. For the same compound, the Potency entry in assay [2], in assay [3], in assay [4], in [6], in [9] and in assay [10] was “inactive” each time. For the same compound, the max response in [5] was 1.12% (inactive) and 2.41% (inactive).

As for `CC(=O)OCc1ccco1`, the call in [1], in assay [7] and in assay [8] was inactive. Further, the Potency result in [2], in [3], in [4], in assay [6], in assay [9] and in assay [10] was “inactive” throughout. Further, in [5], the max response is 3.13% (inactive) and 20% (inactive).

With `CCO[Si](CCCN)(OCC)OCC`, the compound was called inactive in assay [1], in assay [7] and in assay [8]. The Potency result in assay [2], in assay [3], in assay [4], in assay [6], in assay [9] and in assay [10] was “inactive” each time. Also, the max response in assay [5] is -7.12% (inactive) and 0.455% (inactive).

Consider `COCCCN`, for which the outcome in assay [1], in assay [7] and in assay [8] was inactive. Further, the Potency result in [2], in assay [3], in assay [4], in assay [6], in [9] and in [10] was “inactive” each time. The max response in [5] is 3.35% (inactive) and 3.08% (inactive).

For the compound `O=C(O)c1ccccc1C(=O)O`, the compound was called inactive in [1], in assay [7] and in assay [8]. Besides, the Potency result in [2], in assay [3], in [4], in [6], in assay [9] and in assay [10] was “inactive” throughout. Also, the max response in [5] is -5.44% (inactive) and 3.46% (inactive).

Regarding `CCCCCCO`, the call in [1], in assay [7] and in [8] was inactive. Also, the Potency result in assay [2], in assay [3], in [4], in [6], in [9] and in [10] was “inactive” each time. Also, the max response in assay [5] is -0.525% (inactive) and 0.519% (inactive).

For `COc1ccc(C)cc1N`, the outcome in [1], in assay [7] and in [8] was inactive. Also, the Potency entry in assay [2], in [3], in assay [4], in assay [6], in [9] and in assay [10] was “inactive” in each case. In [5], the max response is 3.89% (inactive) and 7.66% (inactive).

As for `COCCOC(=O)c1ccccc1C(=O)OCCOC`, the result in assay [1], in assay [7] and in [8] was inactive. The Potency result in assay [2], in assay [3], in assay [4], in assay [6], in assay [9] and in assay [10] was “inactive” each time. Moreover, the max response in [5] is 0.573% (inactive) and 0.131% (inactive).

On to `CCNc1ccccc1`, for which the compound was classed as inactive in assay [1], in [7] and in [8]. In addition, the Potency result in [2], in assay [3], in [4], in assay [6], in assay [9] and in assay [10] was “inactive” each time. Moreover, the max response in assay [5] is 0.38% (inactive) and 24% (inactive).

On to `C=C(C)[C@H]1CC=C(C)C(=O)C1`, for which the compound was classed as inactive in assay [1], in [7] and in [8]. Besides, the Potency result in assay [2], in assay [3], in assay [4], in [6], in assay [9] and in assay [10] was “inactive” each time. Further, the max response in [5] is -1.87% (inactive) and 0.747% (inactive).

For `CN(C)c1ccc(Cc2ccc(N(C)C)cc2)cc1`, the result in [1], in [7] and in assay [8] was inactive. In addition, the Potency result in assay [2], in assay [4], in [6], in [9] and in [10] was “inactive” throughout. Besides, the Potency was 21.9 µM (active) in assay [3]; 19.6 µM (active) and 24.5 µM (active) in assay [5].

Take `CC(O)CC(C)(C)O` (stereo not given): the compound was classed as inactive in [1], in assay [7] and in assay [8]. The Potency entry in assay [2], in [3], in assay [4], in [6], in assay [9] and in assay [10] was “inactive” in each case. For the same compound, in assay [5], the max response was 13.3% (inactive) and 0.19% (inactive).

In the case of `O=C(O)c1ccc(C(=O)O)c(C(=O)O)c1`, the compound was classed as inactive in assay [1], in assay [7] and in [8]. For the same compound, the Potency entry in assay [2], in assay [3], in [4], in [6], in assay [9] and in assay [10] was “inactive” each time. In assay [5], the max response was -1.73% (inactive) and 1.6% (inactive).

Take `O=[N+]([O-])c1ccc2nc[nH]c2c1`: the result in [1], in assay [7] and in assay [8] was inactive. The Potency entry in assay [2], in assay [3], in assay [4], in assay [6], in [9] and in [10] was “inactive” in each case. Also, the max response in assay [5] is 4.04% (inactive) and -21.2% (inactive).

On to `CC(=O)OC1CC(C)OC(C)O1` (stereo not given), for which the outcome in assay [1], in [7] and in assay [8] was inactive. Moreover, the Potency entry in [2], in [3], in assay [4], in assay [6], in [9] and in [10] was “inactive” in each case. The max response in [5] is 5.08% (inactive) and 9.58% (inactive).

As for `COc1cc(OC)c(C(=O)CCCN2CCCC2)c(OC)c1`, the compound was called inactive in assay [1], in [7] and in [8]. In addition, the Potency result in [2], in [3], in assay [4], in assay [6], in assay [9] and in [10] was “inactive” throughout. Further, in assay [5], the max response is -11.2% (inactive) and -1.98% (inactive).

Consider `C=CC[N+](C)(C)CC=C`, for which the compound was classed as inactive in assay [1], in [7] and in assay [8]. The Potency result in assay [2], in assay [3], in assay [4], in [6], in assay [9] and in assay [10] was “inactive” each time. Also, the max response in assay [5] was 2.31% (inactive) and 7.96% (inactive).

As for `CCCCC(C=O)CC` (stereo not given), the result in assay [1], in assay [7] and in assay [8] was inactive. Besides, the Potency entry in assay [2], in assay [3], in assay [4] and in assay [6] was “inactive” throughout. Besides, the max response in assay [5] is -0.352% (inactive) and 2.13% (inactive). The Potency entry is “inactive and 14.6 µM (active)” in assay [9]; “inactive and 14.6 µM (active)” in assay [10].

On to `CN(C)c1ccc(O)c2c1C[C@H]1C[C@H]3[C@H](N(C)C)C(=O)C(C(N)=O)=C(O)[C@@]3(O)C(=O)C1=C2O`, for which the call in assay [1], in assay [7] and in assay [8] was inactive. The Potency result in [2], in assay [3], in [4], in [6], in assay [9] and in assay [10] was “inactive” throughout. The max response in assay [5] is -2.64% (inactive) and -1.12% (inactive).
